KCNH2 WT inh = qHTS for Inhibitors of KCHN2 3.1: Wildtype qHTS | Voltage-gated inwardly rectifying potassium channel KCNH2 (Homo sapiens), Q12809 | 340,000 compounds, 0.37% hits | activity change, % at 1.84 µM | AID 720551, 2013 | U2OS, BacMam KCNH2, thallium flux FluxOr; hits give low values;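 active = maximum activity change below -70%; inconclusive = maximum activity change between -70% and -50%; inactive = maximum activity change above -50%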
Target sequence (Q12809 whole entry, looked up): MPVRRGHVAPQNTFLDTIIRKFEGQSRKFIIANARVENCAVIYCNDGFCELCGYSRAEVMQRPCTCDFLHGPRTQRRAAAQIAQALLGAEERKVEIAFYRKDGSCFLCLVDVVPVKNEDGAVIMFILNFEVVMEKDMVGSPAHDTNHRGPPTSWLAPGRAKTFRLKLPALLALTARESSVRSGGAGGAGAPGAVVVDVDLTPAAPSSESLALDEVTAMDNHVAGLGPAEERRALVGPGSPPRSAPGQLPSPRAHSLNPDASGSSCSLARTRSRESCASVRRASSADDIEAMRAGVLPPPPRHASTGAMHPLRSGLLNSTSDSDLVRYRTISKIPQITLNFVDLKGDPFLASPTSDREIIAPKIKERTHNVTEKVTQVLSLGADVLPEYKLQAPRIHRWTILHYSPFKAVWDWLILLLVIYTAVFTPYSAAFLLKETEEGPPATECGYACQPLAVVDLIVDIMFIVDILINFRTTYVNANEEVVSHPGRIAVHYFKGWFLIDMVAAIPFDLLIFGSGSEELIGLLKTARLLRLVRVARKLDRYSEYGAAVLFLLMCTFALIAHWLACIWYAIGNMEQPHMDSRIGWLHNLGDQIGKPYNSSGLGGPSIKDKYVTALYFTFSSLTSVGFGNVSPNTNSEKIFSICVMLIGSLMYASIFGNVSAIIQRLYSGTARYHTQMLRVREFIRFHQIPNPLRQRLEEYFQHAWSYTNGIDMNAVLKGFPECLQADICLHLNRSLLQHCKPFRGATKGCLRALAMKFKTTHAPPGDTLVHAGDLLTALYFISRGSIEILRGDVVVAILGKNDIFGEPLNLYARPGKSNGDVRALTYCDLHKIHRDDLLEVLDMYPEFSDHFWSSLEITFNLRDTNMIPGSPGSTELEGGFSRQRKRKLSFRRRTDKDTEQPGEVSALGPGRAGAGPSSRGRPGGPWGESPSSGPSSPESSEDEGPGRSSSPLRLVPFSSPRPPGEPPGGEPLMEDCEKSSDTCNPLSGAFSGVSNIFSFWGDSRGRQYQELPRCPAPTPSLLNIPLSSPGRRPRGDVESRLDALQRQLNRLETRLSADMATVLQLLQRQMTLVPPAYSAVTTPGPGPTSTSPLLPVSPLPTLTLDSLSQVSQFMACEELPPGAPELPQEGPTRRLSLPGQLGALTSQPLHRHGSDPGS
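U2OS cells were transduced with wild-type KCNH2 virus (2.03 x 10^8 / mL) for 4 h at room temperature, then cultured overnight at 37 C. Thallium flux was read with FluxOr dye. Rate constants were normalized to DMSO controls.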
Luc counter = Counterscreen for Luciferase (Kinase-Glo TM) Inhibition; Luciferin 4-monooxygenase (Photuris pensylvanica), Q27757; Kinase-Glo luciferase, ATP luminescence, 8 min; Potency, µM (doses to about 38.3 µM), usual class: inhibitors; 200,000 compounds, 0.28% hits; AID 1379, 2008; active = well fitted inhibition curve with a large enough effect; inconclusive = small, poorly fitted or top-dose-only effect; also: nearly all actives have a fitted effect of over 60% in size
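Inhibition of Kinase-Glo luciferase light generation was assessed at 10 uM ATP in pH 7.2 imidazole buffer, with luminescence measured after eight minutes at ambient temperature.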
KCNH2 3.1 block = qHTS for Inhibitors of KCHN2 3.1: Mutant qHTS | activity change, % (tested at about 1.8 µM) | 340,000 compounds, 0.95% hits | U2OS KCNH2 3.1, thallium flux FluxOr; hits give low values | Potassium voltage-gated channel subfamily H member 2, brain isoform KCNH2 3.1 (human);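 active = maximum activity change below -70%; inconclusive = maximum activity change from -70% to -50%; inactive = maximum activity change above -50%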;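 also: thallium influx rate constant from kinetic fluorescence after stimulation buffer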
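U2OS cells transduced with KCNH2 3.1 mutant virus (1.77 x 10^8 /mL, 4 h), plated overnight at 37 C, loaded 45 min with FluxOr dye plus Red40 quencher. Thallium flux rate constant from kinetic reads after stimulation buffer, normalised to controls.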
Each line names hits and unclear results; the compound was inactive in the other large screens. The list is not random: actives were taken first. Their share in the collection is about 1.2%.

O=C1Nc2cc(C(=O)NCCCN3CCCC3)ccc2S/C1=C\c1ccccc1	none (no result: Luc counter)
CCn1c(SCC(=O)Nc2ccccc2-c2ccccc2)nnc1-c1ccoc1C	none
O=c1[nH]ncc(N2CCCCC2)c1Cl	none
CC(C)C(=O)Nc1cc(-c2nc3ncccc3o2)ccc1Cl	none (no result: Luc counter)
Cc1nc2ccccc2n1C1CCN(CC(=O)Nc2ccccc2Br)CC1	KCNH2 WT inh inconclusive, KCNH2 3.1 block -91
COc1ccc(CN2CCN(C(=O)c3ccccc3C(=O)c3ccccc3)CC2)cc1OC	none (no result: Luc counter)
COc1cccc(-c2nc(-c3ccccn3)no2)c1	Luc counter 7.9µM
CC(CNC(=O)CCn1ccc2cc(S(=O)(=O)N3CCCC3)ccc21)c1ccccc1 (configuration not stated)	none (no result: Luc counter)
COc1nc(N)nc(NC(=O)c2cccs2)c1N=O	none (no result: Luc counter)
Clc1ccc(N2CCN(Cc3c[nH]c4ncccc34)CC2)cc1	KCNH2 3.1 block -82.0 (no result: KCNH2 WT inh)
COC(=O)C(Cc1c[nH]c2ccccc12)NC(=O)C1CC1 (configuration not stated)	none (no result: Luc counter)
Cc1cc(N2CCN(c3ccccc3F)CC2)nc2cc(O)ccc12	none
CC(=O)c1sc(NC(=O)c2cccnc2Cl)nc1C	none
COc1ccc(CC2(CO)CCN(Cc3ccc4c(c3)CCO4)CC2)cc1	KCNH2 WT inh -154, KCNH2 3.1 block -181 (no result: Luc counter)
O=C(NC1CC1)c1nc(Cn2cc([N+](=O)[O-])cn2)no1	KCNH2 WT inh -73 (no result: Luc counter)
Cn1nc(C(=O)OCC(=O)Nc2ccc(F)cc2Cl)c2ccccc2c1=O	none (no result: Luc counter)
CC(NC(=O)c1ccc(Cl)cc1)c1nnc(SCC(=O)NC2=NCCS2)n1C (configuration not stated)	none (no result: Luc counter)
COc1ccc(CC2(CO)CCN(S(=O)(=O)N(C)C)CC2)cc1	none
Cn1c(-c2c(N)n(-c3ccccc3)c3nc4ccccc4nc23)nc2ccccc21	none
Cc1cc(C)c(S(=O)(=O)N2CCCCC2)cc1N(C)S(=O)(=O)c1ccc(Cl)cc1	none
CCCCNCC1C(Oc2ccc(Cl)cc2)C(=O)N1c1ccccc1C (configuration not stated)	KCNH2 3.1 block -94
CC[C@]1(C(=O)OC)[C@H]2C(=O)N(Cc3ccccc3)C(=O)[C@H]2[C@H]2CN(C)C(=NC)N21	none (no result: Luc counter)
Cc1ccc(C(CC(=O)N2CCCC2)c2ccccc2)c(O)c1 (configuration not stated)	none (no result: Luc counter)
CC1=CC(=C2C(=O)c3ccccc3C2=O)C=C(C)N1C	none
COc1ccc(Nc2cc(C)c3cc([N+](=O)[O-])ccc3n2)cc1	KCNH2 3.1 block -98.7 (no result: Luc counter)
Cc1ccc(NC(=O)CN(C)C(=O)COC(=O)COc2cc(C)cc(C)c2)cc1	none (no result: Luc counter)
COc1cc(/C=C2/NC(=O)N(Cc3ccccc3F)C2=O)ccc1Oc1ccc([N+](=O)[O-])cn1	none
CC(C)/C=C1\CC/C(=C\c2ccc(N(C)C)cc2)C1=O	KCNH2 3.1 block -79
O=C(C1=C[C@H](c2ccc(C(F)(F)F)cc2)C[C@H](OCCCCO)O1)N1CCN(Cc2ccccc2)CC1	none (no result: Luc counter)
C=C[C@@]1(C)CCC(/C(C)=C/C=C/C(C)(C)O)C[C@@H]1C(=C)C (some centres not stated)	none (no result: Luc counter)
CCN(Cc1ccccc1)Cc1ccc(OCc2ccccc2)c(OC)c1	none (no result: Luc counter)
COc1ccc(CC2(CO)CCN(Cc3cccn3-c3ccccn3)CC2)cc1	KCNH2 WT inh inconclusive, KCNH2 3.1 block -108
CCCCCN1C=CC(=C2C(=O)c3ccccc3C2=O)C=C1	Luc counter 2.82µM
COc1cccc(NS(=O)(=O)c2csc(C(N)=O)c2)c1	none (no result: Luc counter)
CC(CCc1ccc(O)cc1)NCCC(c1ccccc1)c1ccccc1 (configuration not stated)	KCNH2 WT inh -119, KCNH2 3.1 block -96 (no result: Luc counter)
COc1ccc(NC(=O)CN(C)S(=O)(=O)c2ccc(C)cc2)c([N+](=O)[O-])c1	KCNH2 WT inh -121.7 (no result: Luc counter)
C(=C\c1ccccc1)/CSc1nnc(-c2ccccc2)n1Cc1ccco1	none
CCOC(=O)c1c(CC(C)C)csc1NC(=O)COC(=O)c1cc(OC)c(OC)cc1[N+](=O)[O-]	none
CCOc1ccc2c(c1)/C(=N/N1C(=O)c3ccccc3C1=O)C(=O)N2	none
CCn1c(SCC(=O)NCc2ccco2)nnc1-c1ccncc1	none (no result: KCNH2 WT inh, KCNH2 3.1 block)
